Screens deposited in PubChem BioAssay by National Center for Advancing Translational Sciences (NCATS).
Nrf2 ARE act – Nrf2 pathway activation | AID 624171 | Potency, µM (titrated, usually from 46.1 µM), most hits filed as activators | AREc32 ARE-luciferase reporter (MCF7-derived line), luminescence, 24 h | 410,000 compounds, 0.31% hits; further: nearly all actives have a fitted effect of over 65% in size
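AREc32_Fluc, 1000 cells/well, OPTI-MEM + 5% FBS, o/n 37 deg C 5% CO2; 23 nL cpd by pin tool, 24 hr; Steady-Glo 30 min RT, luminescence.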
HepG2 tox-1 – counter-screen for TGF-b inhibitors: cytotoxicity in HepG2 cells | Potency, µM (doses to about 46.1 µM), most hits filed as cytotoxic | 410,000 compounds, 0.76% hits | HepG2 CAGA-GFP viability, ATP luminescence, 18 h | AID 588856
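HepG2 CAGA-GFP cells (1000/well, DMEM with 1% FBS) received compound, then TGF-beta at 500 pg/mL final, and were incubated 18 hours at 37 degrees C. Viability was read by CellTiter-Glo luminescence. Media-only wells were set as complete cell-killing and DMSO as no toxicity.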
TGFb SMAD3 inh – inhibitors of TGF-b signaling; HepG2 CAGA-GFP TGF-b/SMAD3 reporter, GFP fluorescence, 18 h; TGF-beta stimulated, 500 pg/mL final; Potency, µM (series often up to 46.1 µM), hits mostly inhibitors; 410,000 compounds, 1.2% hits; AID 588855; further: nearly all actives have a fitted effect of over 65% in size
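Read-out: total well GFP (ex488/em500-530) summed from mean per-cell fluorescence. Cells: HEPG2 CAGA-GFP, 1% FBS DMEM, 18 h at 37 degrees C with 500 pg/mL final TGF-beta. Unstimulated wells served as the full-inhibition control; stimulated DMSO wells = 0%.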
Nrf2 inh – blocks Nrf2 signaling. AID 504444. 360,000 compounds, 2.1% hits. Potency, µM (titrated, usually from 46 µM), hits mostly inhibitors. A549 ARE-Fluc reporter, luciferase luminescence, 18-24 h; further: nearly all actives have a fitted effect of over 60% in size
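Nrf2 function is reported as luminescence of an ARE-controlled luciferase in A549 cells. Compounds were tested at several concentrations, and a CellTiter-Fluor read on the same wells flagged cytotoxicity.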
A549 viability – A549 cytotoxicity, counter-screen for Nrf2 inhibitors; 390,000 compounds, 0.16% hits; Potency, µM (highest dose often 46 µM), usual class: inhibitors; A549 ARE-Fluc cells, CellTiter-Fluor viability, 18-24 h
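A549 ARE_Fluc cells in 5% FBS OPTI-MEM were exposed to compounds in concentration-response for 18-24 h at 37 deg C. Viability was read by CellTiter-Fluor fluorescence (Ex 405/Em 525) after 30 min, before the luciferase read.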
TGFb CAGA inh – confirmation of TGF-b signaling inhibitors in HepG2 reporter cells | shares compounds with TGFb SMAD3 inh | HepG2 CAGA-GFP TGF-b reporter, GFP fluorescence, 18 h; cells stimulated with TGF-beta, 500 pg/mL | Potency, µM (titrated, usually from 46.1 µM), most hits filed as inhibitors | 1,600 compounds, 63% hits | AID 720534; further: nearly all actives have a fitted effect of over 65% in size
HepG2 tox-2 – toxic to HepG2 cells in TGF-b counterscreen | HepG2 CAGA-GFP viability, ATP luminescence, 18 h; cells stimulated with TGF-beta, 500 pg/mL | Potency, µM (titrated, usually from 46.1 µM), most hits filed as inhibitors | 1,600 compounds, 27% hits | AID 720535 | shares compounds with TGFb SMAD3 inh; further: nearly all actives have a fitted effect of over 70% in size
TGFb CCL64 inh – blocks TGF-b signaling in CCL64 reporter cells; shares compounds with TGFb SMAD3 inh; AID 720536; CCL64 CAGA-GFP reporter, TGF-b stimulated, GFP fluorescence, 18 h; Potency, µM (series often up to 46.1 µM), most hits filed as inhibitors; 1,600 compounds, 41% hits; further: nearly all actives have a fitted effect of over 65% in size
TGFb COP inh – validation of TGF-b inhibitors in HepG2 COP promoter reporter. shares compounds with TGFb SMAD3 inh. 1,600 compounds, 3% hits. AID 720537. HepG2 COP-GFP TGF-b reporter, GFP fluorescence, 18 h; cells stimulated by added recombinant TGF-beta. Potency, µM (highest dose often 46.1 µM), actives largely listed as inhibitors; further: nearly all actives have a fitted effect of over 70% in size
Of the large screens only hits and unclear results are named; the others gave an inactive call (follow-up assays come after a bar, where shown). Hits are enriched below; roughly 3.6% of the tested compounds scored in any of these assays. The call rests on the fitted dose curve; in most records, active means well fitted curve in the direction sought with a large enough effect; inconclusive means small, poorly fitted or top-dose-only effect, or another doubt; inactive means no such curve, though single readings can be large; an effect the other way counts as inactive or inconclusive.

COC(=O)C1=C(c2cccc(C#N)c2)C[C@@H]2CC[C@H]1N2C(=O)NCc1cc(C)oc1C(F)(F)F	none
CCCCCC[N+](=O)[O-]	none
CC(C)(C)C(=O)OCC12CCC(O1)C1(C)C(=O)OCC21 (stereo not given)	none
COc1ccc(-c2ccc3c(c2)CN(CC(C)C)Cc2cnnn2-3)cc1	TGFb SMAD3 inh inconclusive (no result: Nrf2 inh, A549 viability)
Cc1nc2cc(-c3ccc(Cl)cc3)nn2c(C)c1CCC(=O)N1CCC2(CC1)OCCO2	Nrf2 inh inconclusive
COC(=O)C1=C(c2ccc(F)cc2OCc2ccccc2)C[C@@H]2CC[C@H]1N2C(=O)NCc1ccccc1OC	TGFb SMAD3 inh inconclusive, Nrf2 inh inconclusive | TGFb CAGA inh inconclusive | HepG2 tox-2 inactive | TGFb CCL64 inh inconclusive | TGFb COP inh inactive
C[C@H]1CCC/C=C/[C@@H]2C[C@H](O)C[C@H]2[C@@H](O)/C=C/C(=O)O1	Nrf2 inh 0.26µM, A549 viability inconclusive | TGFb CAGA inh 0.058µM | HepG2 tox-2 0.13µM | TGFb CCL64 inh inconclusive | TGFb COP inh inactive
Nc1c2c(nc3sc4c(c13)CCCCC4)CCCC2	TGFb SMAD3 inh 20µM | TGFb CAGA inh 15µM | HepG2 tox-2 inconclusive | TGFb CCL64 inh inconclusive | TGFb COP inh inactive
O=[N+]([O-])c1oc2ccc3ccccc3c2c1CCO	TGFb SMAD3 inh 4.5µM, Nrf2 inh 18µM, A549 viability inconclusive | TGFb CAGA inh 0.82µM | HepG2 tox-2 1.2µM | TGFb CCL64 inh inconclusive | TGFb COP inh inactive
COC1CC(C)C(OC)c2cc(O)cc(c2O)NC(=O)C(C)=CC=CC(C)C(OC(N)=O)C(C)=CC(C)C1OC (stereo not given)	Nrf2 ARE act inconclusive, TGFb SMAD3 inh 7.1µM, Nrf2 inh inconclusive, A549 viability inconclusive | TGFb CAGA inh 0.52µM | HepG2 tox-2 5.2µM | TGFb CCL64 inh 4.1µM | TGFb COP inh inactive
CCOC(=O)C1=C(C)OC(N)=C(C(=O)OCC)[C@@]12C(=O)N(CC(N)=O)c1ccccc12	none
Fc1cccc(-c2ccc3c(c2)CN(C(=S)NCCc2ccccc2)Cc2cnnn2-3)c1	TGFb SMAD3 inh 11µM (no result: Nrf2 inh, A549 viability) | TGFb CAGA inh inconclusive | HepG2 tox-2 inactive | TGFb CCL64 inh inconclusive | TGFb COP inh inactive
COc1cc2c(c(OC)c1OC)-c1ccc(O)cc1[C@@H](NC(C)=O)CC2	TGFb SMAD3 inh inconclusive, Nrf2 inh inconclusive | TGFb CAGA inh inconclusive | HepG2 tox-2 inactive | TGFb CCL64 inh 0.52µM | TGFb COP inh inconclusive
CCN1CCN(c2ccc(NC(C)=O)cc2Cl)CC1	none
Clc1cccc(N2Cc3cc(-c4ccccc4)ccc3-n3nncc3C2)c1	HepG2 tox-1 8.9µM, TGFb SMAD3 inh 7.9µM (no result: Nrf2 inh, A549 viability) | TGFb CAGA inh 21µM | HepG2 tox-2 inconclusive | TGFb CCL64 inh 6.5µM | TGFb COP inh inactive
C[C@]1(O)CCC2C3CC[C@@H]4CC(=O)CC[C@]4(C)C3CC[C@@]21C (stereo not given in full)	none
BrCC1C[n+]2c(SCc3ccccc3)nc3sc4c(c3c2O1)CCCC4 (stereo not given)	Nrf2 ARE act inconclusive
COC(=O)C1=C(c2ccc(-c3ccccc3)c(F)c2)C[C@@H]2CC[C@H]1N2C(=O)NC1CC1	Nrf2 inh inconclusive
CC(C)c1ccc(N2C(=O)CC(=O)NC2=O)cc1	none
S=C(NCCc1ccccc1)N1Cc2cc(N3CCCCC3)ccc2-n2nncc2C1	TGFb SMAD3 inh 10µM (no result: Nrf2 inh, A549 viability) | TGFb CAGA inh inconclusive | HepG2 tox-2 inactive | TGFb CCL64 inh inactive | TGFb COP inh inactive
COC(=O)C1=C(c2ccc(-c3ccccc3)c(F)c2)C[C@@H]2CC[C@H]1N2C(=O)NCc1ccco1	TGFb SMAD3 inh inconclusive, Nrf2 inh 15µM | TGFb CAGA inh 8.2µM | HepG2 tox-2 inconclusive | TGFb CCL64 inh inconclusive | TGFb COP inh inactive
COc1ccc(CN2Cc3cc(-c4cccc(F)c4)ccc3-n3nncc3C2)cc1	TGFb SMAD3 inh 11µM (no result: Nrf2 inh, A549 viability) | TGFb CAGA inh 15µM | HepG2 tox-2 inconclusive | TGFb CCL64 inh inconclusive | TGFb COP inh inactive
S=C(NCCc1ccccc1)N1Cc2cc(-c3ccccc3)ccc2-n2nncc2C1	TGFb SMAD3 inh inconclusive (no result: Nrf2 inh, A549 viability)
O=C(CCc1ccccc1)N1Cc2cc(N3CCCCC3)ccc2-n2nncc2C1	TGFb SMAD3 inh inconclusive (no result: Nrf2 inh, A549 viability)
COC(=O)C1=C(c2ccc(-c3ccccc3)c(F)c2)C[C@@H]2CC[C@H]1N2C(=O)NCc1cc(C)oc1C(F)(F)F	TGFb SMAD3 inh 1.6µM, Nrf2 inh inconclusive | TGFb CAGA inh inconclusive | HepG2 tox-2 inactive | TGFb CCL64 inh inconclusive | TGFb COP inh inactive
CCNC(=O)N1Cc2ccccc2-n2nncc2C1	none (no result: Nrf2 inh, A549 viability)
O=C(Nc1ccc(Cl)cc1)Nc1ccc(Cl)c(Cl)c1	TGFb SMAD3 inh 3.2µM, Nrf2 inh inconclusive, A549 viability inconclusive | TGFb CAGA inh inconclusive | HepG2 tox-2 21µM | TGFb CCL64 inh 5.2µM | TGFb COP inh inactive
CCC1C(c2cc(OC)c(OC)c(OC)c2)c2cc3c(cc2OC1N1CCCC1)OCO3 (stereo not given)	TGFb SMAD3 inh 10µM | TGFb CAGA inh inconclusive | HepG2 tox-2 inactive | TGFb CCL64 inh inconclusive | TGFb COP inh inactive
COc1cc(C2c3cc4c(cc3CC3COC(=O)C32)OCO4)cc(OC)c1O (stereo not given)	TGFb SMAD3 inh inconclusive
CCCCN=C[C@]12CCC(O)CC1(O)CCC1[C@@H]2CC[C@]2(C)[C@H](C3C=CC(=O)O3)CCC12O (stereo not given in full)	TGFb SMAD3 inh 3.5µM, Nrf2 inh inconclusive | TGFb CAGA inh inconclusive | HepG2 tox-2 1.2µM | TGFb CCL64 inh 1.5µM | TGFb COP inh inactive
Cc1nc2cc(C(=O)N3CCC4(CC3)OCCO4)ccc2n1-c1ccc(Br)cc1	none
Cn1c(=O)oc(=O)c2ccccc21	none
